# Experimental data published in ChEMBL document CHEMBL1201862, “PubChem BioAssay data set” (2004).
# About 750 (4.2%) of roughly 18,000 compounds were called active. Roughly 13% stayed inconclusive and do not appear here. The calls are words filed in the database; no cut-off is given here. Only a selection was taken, and actives are over-represented in it overall.
# Test: qHTS for Inhibitors of binding or entry into cells for Lassa Virus.
row,Structure (SMILES),Potency
1,CC12C(=O)OC(=O)C1(C)C1CCC2O1 (stereo unspecified),562 µM (active)
